Inconclusive results are not listed. The source made the active and inactive calls. Unless noted, the call rests on the fitted dose curve; in most records, active means well fitted curve in the direction sought with a large enough effect; inconclusive means small, poorly fitted or top-dose-only effect, or another doubt; inactive means no such curve, though single readings can be large; an effect the other way counts as inactive or inconclusive.
Legend:
[1] = Cell Viability - NIH 3T3 (AID 541); settings: NIH 3T3 cell viability, qHTS; activity change, negative = cytotoxicity: at 92.2 µM (top of the series); further: nearly all actives have a fitted effect of over 25% in size; further: potency means the concentration at half of the fitted maximal effect;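 on activity change, negative = cytotoxicity: plate controls were DMSO alone for no effect and tamoxifen positive control for full effect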
Procedure, shortened: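 Luminescent ATP signal (CellTiter-Glo) served as the viability read-out after NIH 3T3 cells were exposed to compounds over a concentration range for 40 hr at 37 °C. Hill-equation modelling of concentration-response data gave AC50.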

[2] = Cell Viability - SH-SY5Y (AID 544); settings: SH-SY5Y neuroblastoma cell viability; viability change, negative = cytotoxic: at 92.2 µM (top of the series); further: nearly all actives have a fitted effect of over 55% in size; further: potency means the concentration at half of the fitted maximal effect;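 on viability change, negative = cytotoxic: 0% = DMSO alone and -100% = 100 µM tamoxifen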
Procedure, shortened: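 Luminescent ATP read-out (CellTiter-Glo) measures loss of viable SH-SY5Y neuroblastoma cells after 40 hr compound exposure at 37 °C. AC50 values derive from standard Hill modelling of qHTS concentration-response data.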

[3] = Cell Viability - LYMP2-001 (AID 921);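 further: 0% = DMSO only and full inhibition = tetraoctylammonium bromide control wells; nearly all actives have a fitted effect of over 70% in size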
Procedure, shortened: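 CellTiter-Glo luminescence (intracellular ATP) after 24 hr compound exposure at 37 C, 2500 lymphoblastoid cells/well in complete medium. AC50 fitted with standard Hill equation; tetraoctylammonium bromide positive control.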

[4] = MultiTox-Fluor Cytotoxicity Assay - LYMP1-001 - Dead Cells (AID 946);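 further: cells exposed to compound for 16 h; 0% = DMSO and 100% = tetraoctylammonium bromide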
Procedure, shortened: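 LYMP1-001 lymphoblastoid cells (2500/well) treated 16 h at 37 C. Dead-cell protease cleavage of bis-AAF-R110 read at Ex/Em 485/520. Normalized to DMSO and 15 uM tetraoctylammonium bromide; AC50 from Hill fits.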

[5] = Cell Viability - LYMP1-003 - Assay at 40 hr (AID 964); further: on the % scale 0 is the no-effect control and ±100 the full control effect; nearly all actives have a fitted effect of over 60% in size
Procedure, shortened: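 Cells were seeded at 2500 per well and incubated 5 hr at 37 C. Compounds were added across a concentration series and left 40 hr at 37 C. CellTiter-Glo was added for 30 min at room temperature before luminescence reading.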

[6] = Cell Viability - LYMP2-011 (AID 969);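 further: 0% = DMSO only and full inhibition = 92 µM tetraoctylammonium bromide; nearly all actives have a fitted effect of over 60% in size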
Procedure, shortened: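 2500 cells/well, 5 hr 37 C; compound added, 24 hr 37 C; CellTiter-Glo 30 min RT; luminescence. qHTS concentration-response, Hill-equation AC50. Tetraoctylammonium bromide positive control.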

[7] = Cell Viability - LYMP2-015 (AID 971);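 further: 0% = DMSO only and full effect = 92 µM tetraoctylammonium bromide; nearly all actives have a fitted effect of over 55% in size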
Procedure, shortened: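 Luminescent ATP read-out (CellTiter-Glo) served as the viability measure after lymphoblastoid cells were exposed to compounds for 24 hours at 37 C. Concentration-response data were fitted with the Hill equation to give AC50.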

[8] = Cell Viability - LYMP2-019 (AID 973);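 further: 0% = DMSO alone and full effect = 92 µM tetraoctylammonium bromide; nearly all actives have a fitted effect of over 55% in size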
Procedure, shortened: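 Luminescent ATP read-out (CellTiter-Glo, 30 min room temperature) served as the viability measure after 24 hr treatment of lymphoblastoid cells at 37 C. Concentration-response data were fitted to the Hill equation for AC50.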

[9] = Cell Viability - LYMP2-023 (AID 975);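 further: cellular ATP measured by luciferase luminescence as viability proxy; plate controls were DMSO only for no effect and 92 µM tetraoctylammonium bromide control for full effect; nearly all actives have a fitted effect of over 55% in size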
Procedure, shortened: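 2500 cells/well, 5 hr 37 C; cpd 24 hr 37 C; CellTiter-Glo, 30 min RT; luminescence. qHTS conc-response, Hill fit -> AC50. Pos ctrl tetraoctylammonium bromide.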

[10] = Cell Viability - LYMP2-006 (AID 978); further: on the % scale 0 is the no-effect control and ±100 the full control effect; nearly all actives have a fitted effect of over 60% in size
Procedure, shortened: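 qHTS, 1536-well; 2500 cells/well, 5 hr 37 C; cpd 24 hr 37 C; CellTiter-Glo 30 min RT; luminescence. Tetraoctylammonium bromide pos. ctrl. AC50 via Hill eqn.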

[11] = Cell Viability - LYMP2-007 (AID 979);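 further: cells exposed to compound for 24 h before reading; 0% = DMSO only and the negative end = 92 µM tetraoctylammonium bromide; nearly all actives have a fitted effect of over 60% in size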
Procedure, shortened: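 Luminescent ATP signal (CellTiter-Glo) serves as the viability read-out after 24 hr compound treatment of lymphoblastoid cells in complete medium at 37 C. Concentration-response data were fitted to the Hill equation to give AC50 values.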

[12] = Cell Viability - LYMP2-010 (AID 981)
Procedure, shortened: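 Luminescent ATP signal (CellTiter-Glo) served as the viability read-out. Cells of the human lymphoblastoid line were treated with compound over a concentration range for 24 hours at 37 C, and AC50 values came from Hill-equation modeling.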

[13] = Cell Viability - LYMP2-014 (AID 983);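 further: plate controls were DMSO only for no effect and 92 µM tetraoctylammonium bromide for full effect; nearly all actives have a fitted effect of over 50% in size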
Procedure, shortened: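 Luminescent ATP signal (CellTiter-Glo, 30 min at room temperature) serves as the viability read-out after 24 hr compound exposure at 37 C. Cells were seeded at 2500 per well and settled 5 hr beforehand.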

[14] = Cell Viability - LYMP2-018 (AID 985);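 further: plate controls were DMSO only for no effect and tetraoctylammonium bromide at 92 µM for full effect; nearly all actives have a fitted effect of over 50% in size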
Procedure, shortened: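 Luminescent ATP signal (CellTiter-Glo, read after 30 min at room temperature) reports viable cells after 24 hr compound treatment at 37 C. Concentration-response data were fitted to the standard Hill equation for AC50.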

[15] = Cell Viability - LYMP2-020 (AID 986)
Procedure, shortened: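 Luminescent ATP signal (CellTiter-Glo, 30 min at room temperature) is the read-out after 24 h compound treatment of lymphoblastoid cells at 37 C. AC50 values come from Hill-equation fits across concentrations.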

[16] = Cell Viability - LYMP2-022 (AID 987); further: nearly all actives have a fitted effect of over 55% in size; further: potency means the concentration at half of the fitted maximal effect;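 on viability change, negative = cytotoxic: 0% = DMSO alone and full effect = tetraoctylammonium bromide at 92 µM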
Procedure, shortened: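 qHTS: human lymphoblastoid cells 2500/well; 5 hr 37 C; cpd added; 24 hr 37 C; CellTiter-Glo, 30 min RT; luminescence. AC50 via Hill fit; tetraoctylammonium bromide positive ctrl.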

[17] = Cell Viability - LYMP2-026 (AID 989); further: on the % scale 0 is the no-effect control and ±100 the full control effect; nearly all actives have a fitted effect of over 50% in size
Procedure, shortened: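 Luminescent ATP signal (CellTiter-Glo, 30 min room temperature) measures viable lymphoblastoid cells after 24 hr compound treatment at 37 C. Decreased ATP reflects acute toxicity; AC50 values come from Hill-equation modeling.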

[18] = molecular target: Retinoic acid receptor RXR-alpha (Homo sapiens) (UniProt P19793); assay: qHTS assay for small molecule agonists of retinoid X receptor alpha signaling (AID 588544; calls by dose curve;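 further: 0% = DMSO basal wells and 100% = reference agonist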)
[19] = molecular target: Voltage-gated inwardly rectifying potassium channel KCNH2 (Homo sapiens) (UniProt Q12809); assay: qHTS Assay for Small Molecule Inhibitors of the Human hERG Channel Activity (AID 588834);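 further: lower thallium flux fluorescence means stronger hERG block; nearly all actives have a fitted effect of over 50% in size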; further: potency means the concentration at half of the fitted maximal effect
Procedure, shortened: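 Concentration-response qHTS measuring drop in thallium-sensitive dye signal. U2OS cells carrying BacMam hERG; compound exposure ~10 min, then stimulation buffer and 2 min read at 1 sec intervals.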

[20] = Cell Viability - LYMP2-002 (AID 977);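 further: plate controls were DMSO only for no effect and 92 µM tetraoctylammonium bromide for full effect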
Procedure, shortened: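 Luminescent ATP readout (CellTiter-Glo, 30 min room temperature) after 24 h compound exposure at 37 C of a human lymphoblastoid line, 2500 cells/well. AC50 values derived by standard Hill fitting of qHTS concentration-response data.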

Voltage-gated inwardly rectifying potassium channel KCNH2 (Homo sapiens), sequence (Q12809 whole entry, looked up): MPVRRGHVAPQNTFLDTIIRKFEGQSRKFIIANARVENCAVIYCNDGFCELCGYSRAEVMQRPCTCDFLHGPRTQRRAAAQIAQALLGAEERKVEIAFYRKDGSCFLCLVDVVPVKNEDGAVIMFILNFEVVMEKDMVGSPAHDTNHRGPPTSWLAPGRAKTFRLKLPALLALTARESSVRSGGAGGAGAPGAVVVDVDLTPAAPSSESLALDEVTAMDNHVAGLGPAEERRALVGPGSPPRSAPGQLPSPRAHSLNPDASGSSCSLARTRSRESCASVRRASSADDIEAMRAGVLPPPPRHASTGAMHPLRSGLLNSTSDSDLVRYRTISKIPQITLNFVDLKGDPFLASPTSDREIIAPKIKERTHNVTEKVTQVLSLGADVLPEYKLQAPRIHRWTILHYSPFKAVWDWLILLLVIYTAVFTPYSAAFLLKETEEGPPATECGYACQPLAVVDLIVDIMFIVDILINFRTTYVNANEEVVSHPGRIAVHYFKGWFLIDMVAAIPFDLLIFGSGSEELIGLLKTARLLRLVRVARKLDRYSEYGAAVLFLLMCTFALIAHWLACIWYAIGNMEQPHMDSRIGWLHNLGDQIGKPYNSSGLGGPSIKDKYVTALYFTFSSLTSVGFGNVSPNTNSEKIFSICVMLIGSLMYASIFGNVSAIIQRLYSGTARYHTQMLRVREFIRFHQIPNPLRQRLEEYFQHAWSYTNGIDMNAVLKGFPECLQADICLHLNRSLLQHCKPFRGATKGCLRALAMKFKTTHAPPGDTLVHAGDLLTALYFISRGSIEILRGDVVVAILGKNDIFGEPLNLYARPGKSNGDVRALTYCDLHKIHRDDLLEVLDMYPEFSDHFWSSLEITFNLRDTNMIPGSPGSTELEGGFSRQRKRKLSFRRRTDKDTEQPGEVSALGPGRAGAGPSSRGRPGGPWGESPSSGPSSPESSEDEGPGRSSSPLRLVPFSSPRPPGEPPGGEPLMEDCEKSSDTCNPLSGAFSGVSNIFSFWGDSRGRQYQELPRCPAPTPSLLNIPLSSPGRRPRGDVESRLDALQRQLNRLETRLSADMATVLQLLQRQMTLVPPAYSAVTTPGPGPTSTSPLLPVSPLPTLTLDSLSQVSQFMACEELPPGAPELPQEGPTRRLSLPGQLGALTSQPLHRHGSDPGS
Retinoic acid receptor RXR-alpha (Homo sapiens), sequence (P19793 whole entry, looked up): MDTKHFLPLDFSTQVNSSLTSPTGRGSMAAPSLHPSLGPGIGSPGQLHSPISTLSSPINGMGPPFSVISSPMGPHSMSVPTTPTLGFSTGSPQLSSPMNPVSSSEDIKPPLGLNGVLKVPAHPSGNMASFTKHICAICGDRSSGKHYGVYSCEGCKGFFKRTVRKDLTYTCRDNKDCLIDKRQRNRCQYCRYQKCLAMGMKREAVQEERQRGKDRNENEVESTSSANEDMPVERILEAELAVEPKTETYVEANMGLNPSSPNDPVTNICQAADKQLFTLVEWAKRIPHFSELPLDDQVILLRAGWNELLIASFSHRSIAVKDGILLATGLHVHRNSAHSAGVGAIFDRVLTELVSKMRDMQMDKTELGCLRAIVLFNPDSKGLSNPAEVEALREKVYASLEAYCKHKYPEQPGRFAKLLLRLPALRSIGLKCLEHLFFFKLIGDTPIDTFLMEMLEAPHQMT

COc1ccc(C=O)cc1
inactive: Potency [1] | Potency [2] | Potency [3] | outcome [4] | Potency [5] | Potency [6] | Potency [7] | Potency [8] | Potency [9] | Potency [10] | Potency [11] | Potency [12] | Potency [13] | Potency [14] | Potency [15] | Potency [16] | Potency [17] | outcome [18] | Potency [19]

O=[N+]([O-])c1ccc(Cl)cc1
inactive: Potency [1] | Potency [2] | Potency [3] | Potency [5] | Potency [6] | Potency [7] | Potency [8] | Potency [9] | Potency [20] | Potency [10] | Potency [12] | Potency [13] | Potency [14] | Potency [15] | Potency [16] | outcome [18] | Potency [19]

CCSC(=O)N1CCCCCC1
inactive: Potency [1] | Potency [3] | outcome [4] | Potency [5] | Potency [6] | Potency [7] | Potency [8] | Potency [9] | Potency [20] | Potency [10] | Potency [13] | Potency [15] | Potency [16] | Potency [17] | outcome [18] | Potency [19]

O=[N+]([O-])c1cccc(O)c1
inactive: Potency [1] | Potency [3] | outcome [4] | Potency [5] | Potency [6] | Potency [8] | Potency [20] | Potency [10] | Potency [11] | Potency [12] | Potency [13] | Potency [14] | Potency [16] | Potency [17] | Potency [19]

S=C1NCCN1
inactive: Potency [1] | Potency [3] | outcome [4] | Potency [5] | Potency [6] | Potency [8] | Potency [9] | Potency [20] | Potency [10] | Potency [11] | Potency [12] | Potency [13] | Potency [15] | Potency [16] | Potency [17] | outcome [18] | Potency [19]

OCCOCCO
inactive: Potency [2] | Potency [3] | Potency [5] | Potency [6] | Potency [7] | Potency [8] | Potency [9] | Potency [20] | Potency [11] | Potency [13] | Potency [14] | Potency [15] | Potency [16] | Potency [17] | outcome [18] | Potency [19]

CN(C)C(=O)Cl
inactive: Potency [1] | Potency [2] | Potency [3] | outcome [4] | Potency [5] | Potency [6] | Potency [7] | Potency [9] | Potency [20] | Potency [10] | Potency [12] | Potency [13] | Potency [15] | Potency [16] | Potency [17] | outcome [18]

Cc1ccc(N)c(N)c1
active: Potency [1] 5.01 µM | Potency [2] 12.6 µM | Potency [16] 12.6 µM
inactive: outcome [4] | Potency [9] | Potency [13] | Potency [17] | outcome [18] | Potency [19]

CC(C)(OOC(C)(C)c1ccccc1)c1ccccc1
active: Potency [19] 15.8 µM
inactive: Potency [1] | Potency [3] | outcome [4] | Potency [5] | Potency [6] | Potency [7] | Potency [8] | Potency [9] | Potency [20] | Potency [11] | Potency [12] | Potency [13] | Potency [14] | Potency [15]

CCCBr
inactive: Potency [2] | Potency [3] | Potency [5] | Potency [7] | Potency [8] | Potency [20] | Potency [11] | Potency [12] | Potency [13] | Potency [14] | Potency [15] | Potency [17] | outcome [18] | Potency [19]

O=S(=O)(Cl)c1ccccc1
inactive: outcome [4] | Potency [5] | Potency [6] | Potency [7] | Potency [8] | Potency [9] | Potency [20] | Potency [10] | Potency [11] | Potency [12] | Potency [13] | Potency [14] | Potency [15] | Potency [16] | Potency [17] | outcome [18] | Potency [19]
active: activity change, negative = cytotoxicity [1] -155% | viability change, negative = cytotoxic [2] -100%

Source: PubChem BioAssay (NCATS)
